Screening data deposited in PubChem BioAssay by several laboratories.
PostGolgi yeast: phenotypic screen on post-Golgi transport, primary screen | post-Golgi transport phenotypic cell assay | inhibition, % at 10 µM | 98,000 tested, 0.9% active | AID 739, 2007;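 note: yeast cells grown in 1536-well plates; yeast grown about 18 h at 30C before absorbance read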
CYP2C9 act: human CYP2C9 activators, primary screen, biochemical, luminescence; Cytochrome P450 2C9 (Homo sapiens), P11712; recombinant CYP2C9, luciferin-H conversion; stronger effect = higher value; factor 1 = untreated enzyme, 0 = blocked; activation factor at 5 µM; 96,000 tested, 1.4% active; AID 1024, 2008;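 active = activation factor of 2 or more for CYP2C9 at a 5 µM dose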;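 note: 0 = sulfaphenazole-blocked wells and 1 = vehicle-only wells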
Target sequence (P11712 whole entry, looked up): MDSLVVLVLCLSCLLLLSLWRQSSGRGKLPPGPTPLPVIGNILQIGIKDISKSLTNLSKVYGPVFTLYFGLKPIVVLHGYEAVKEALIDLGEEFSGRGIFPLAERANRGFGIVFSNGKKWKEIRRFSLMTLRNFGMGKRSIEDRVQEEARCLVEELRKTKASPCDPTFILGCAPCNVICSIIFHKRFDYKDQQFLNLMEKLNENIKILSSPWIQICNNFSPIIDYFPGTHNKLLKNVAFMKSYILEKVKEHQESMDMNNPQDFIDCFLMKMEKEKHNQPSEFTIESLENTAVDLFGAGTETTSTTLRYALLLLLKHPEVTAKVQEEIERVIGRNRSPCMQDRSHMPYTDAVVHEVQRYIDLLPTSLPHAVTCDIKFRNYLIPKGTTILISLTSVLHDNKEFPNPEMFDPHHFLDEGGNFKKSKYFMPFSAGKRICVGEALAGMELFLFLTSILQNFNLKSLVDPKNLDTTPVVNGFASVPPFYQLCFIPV
PostGolgi ctrl: growth inhibition of yeast control strain, primary screen, counter-screen for post-Golgi transport modulator project; efflux-deficient yeast background strain, growth absorbance A615, 16 h; inhibition, % at 10 µM; 98,000 tested, 5% active; AID 738, 2007
CYP2C19 inh: blockers of cytochrome P450 2C19 activity – biochemical, luminescence, ADME assay, primary screen; P33261; CYP2C19 Supersomes, luciferin-H EGE luminescence, 30 min; inhibition, % at 5 µM; 96,000 tested, 21% active; AID 778, 2007;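 active = CYP2C19 inhibition above a set limit at 5 µM in the primary screen, cut at about 50% in these data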;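 note: plate controls were negative control wells for no effect and 2.5 mM tranylcypromine positive control for full effect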
CYP2C19 act: human CYP2C19 activators, primary screen, biochemical, luminescence; activation factor at 5 µM; 96,000 tested, under 10 active; AID 1025, 2008; recombinant CYP2C19, luciferin-H EGE luminescence; stronger effect = higher value; 0 = fully inhibited enzyme, 1 = untreated enzyme;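 active = activation factor of at least 2 at 5 µM in the primary screen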;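 note: 0 = wells with 2.5 mM tranylcypromine and 1 = vehicle-only wells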
CYP2C9 inhib: blockers of cytochrome P450 2C9 activity – biochemical, luminescence, ADME assay, primary screen; P11712; CYP2C9 Supersomes, luciferin-H conversion; inhibition, % at 5 µM; 96,000 tested, 20% active;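 active = blocking of liver enzyme CYP2C9 beyond about 50% at 5 µM, limit read from the data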
An asterisk follows results filed as active; x = not tested or not shown. Only some compounds are listed: those with a hit (about 32% of all), similar ones and a draw of the others. Cut-off read from the data, not from the text of the source, unless noted: active = inhibition above about 30%; inactive = the rest.

SMILES | PostGolgi yeast | CYP2C9 act | PostGolgi ctrl | CYP2C19 inh | CYP2C19 act | CYP2C9 inhib
CCOC(=O)c1ccc(S(=O)(=O)NC2CCCCCCC2)n1C | 8 | 0.1 | 11 | 53* | 0.5 | 85*
CCn1c(C)[n+](CCOCC[n+]2c(C)n(CC)c3cc(Cl)c(Cl)cc32)c2cc(Cl)c(Cl)cc21 | 1 | 1.1 | 4 | -12 | 1.1 | -8
CCc1ccc2c(c1)cc(CN(C(=S)Nc1ccccc1)C1CC1)c1nnnn12 | 14 | 0.5 | -9 | 10 | 0.9 | 48
O=C(Cn1ccc2ccccc2c1=O)N1CCN(Cc2ccc3c(c2)OCO3)CC1 | -2 | 0.9 | 20 | 18 | 0.8 | 12
Cc1cccc(OCC(=O)Nc2ccccc2N2CCN(C(=O)C(C)C)CC2)c1C | 3 | 0.4 | 42* | 30 | 0.7 | 56*
CCn1c(-c2cccnc2Cl)nc2cc(Cl)c(Cl)cc21 | 23 | 0.3 | 12 | 50 | 0.5 | 67*
CC(=O)Nc1ccc(S(=O)(=O)N2CCCc3ccccc32)cc1 | 5 | 0.6 | 5 | 34 | 0.7 | 36
COc1ccc(C(C)=O)cc1CSc1nnc(-c2ccc(Cl)cc2)n1-c1ccccc1 | -7 | 0.5 | 26 | 50* | 0.5 | 45
O=C1CC(c2cccc([N+](=O)[O-])c2)c2ccc3ccccc3c2N1 (stereo unspecified) | 9 | 0.5 | 54* | 40 | 0.6 | 48
COc1ccc2c(C)cc(SCc3c(C)noc3C)nc2c1 | -13 | 0.4 | 32* | 50* | 0.5 | 57*
O=C1CC(C2CCCO2)C(=O)N1c1cccc(Cl)c1 (stereo unspecified) | -10 | 1.2 | 10 | -3 | 1 | -17
Cc1ccc(C(=O)N/C(=C\c2cn(-c3ccccc3)nc2-c2ccccc2)C(=O)N2CCOCC2)cc1 | -4 | 0.9 | -1 | 15 | 0.8 | 11
Cc1ccc(C)c(S(=O)(=O)N2CCN(CC(=O)N3CCc4ccccc4C3)CC2)c1 | -6 | 3.4* | 1 | 81* | 0.2 | -242
N#CCc1ccc(C(=O)c2ccccc2)s1 | -6 | 0.8 | 0 | 70* | 0.3 | 20
N#Cc1ncc(C(F)(F)F)cc1Sc1ccc(N)cc1 | -3 | 0.2 | -3 | 96* | 0 | 81*
Cc1ccc(S(=O)(=O)c2nc(N3CCOCC3)sc2Cl)cc1 | -3 | 0.9 | 18 | 36 | 0.6 | 6
CC(C)n1c(CCCO)nc2ccccc21 | x | 1.1 | x | 4 | 1 | -15
Cc1ccccc1-c1nc(Cc2ccccc2)no1 | -7 | 0.9 | 3 | 17 | 0.8 | 9
C=CCn1c(N)c(C(=O)OC(C)(C)C)c2nc3ccccc3nc21 | 19 | 0.2 | 10 | 63* | 0.4 | 77*
COc1cc(C2C(C#N)=C(N)OC3=C2C(=O)CCC3)c([N+](=O)[O-])cc1OC (stereo unspecified) | 0 | 1 | 27 | -12 | 1.1 | 0
COc1ccc(-n2cnc3sc(-c4ccccc4)cc3c2=O)cc1 | -2 | 0.9 | 28 | 5 | 0.9 | 7
O=S(=O)(c1ccc(F)cc1)N1CCN(c2nc(-c3ccc(F)cc3)cs2)CC1 | -2 | 1.1 | 37* | -6 | 1.1 | -6
Cc1cc(C)c(NC2=CC(=O)CC(C)(C)C2)c(C#N)c1 | -12 | 0.9 | 7 | 4 | 1 | 14
COc1ccc(OC)c(C2CC(=O)c3c([nH]c(C(=O)OC(C)C)c3C)C2)c1 (stereo unspecified) | -5 | 0.4 | 13 | 46 | 0.5 | 58*
Cc1nc2ccc(NS(=O)(=O)c3ccc4c(c3)OCCO4)cc2s1 | -1 | 0 | 15 | 98* | 0 | 98*
Cc1ccc2nc(Cc3ccc(N)cc3)[nH]c2c1 | -2 | 0.9 | -1 | 82* | 0.2 | 10
COc1ccc(S(=O)(=O)c2ccc(O)cc2)cc1 | -10 | 2.8* | 3 | 71* | 0.3 | -183
CN(c1ccc(C(=O)N2CCN(c3ccc(F)cc3)CC2)cc1)S(C)(=O)=O | 0 | 0.5 | 6 | 10 | 0.9 | 46
Cc1cccc(N2CCN(C(=O)C(NS(=O)(=O)c3cccs3)c3ccccc3)CC2)c1C (stereo unspecified) | -4 | 1 | 40* | 22 | 0.8 | 2
COC(=O)CCc1c(C)c(C#N)c2nc3ccccc3n2c1N1CCCC1 | 14 | 0.6 | 15 | 9 | 0.9 | 37
